About 79,000 compounds went through this panel and 15% of them were active in at least one assay; those are over-represented in the sample as a whole. Unmarked numbers belong to inactive results. Activity calls are given as the source filed them. Cut-off read from the data, not from the text of the source: active = growth inhibition above about 70%; inactive = the rest.
Assay: NCI Yeast Anticancer Drug Screen. Data for the mlh1 strain (AID 171);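 note: 0% = growth of vehicle-treated control cultures of the same strain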
Conditions: S. cerevisiae mlh1 strain growth inhibition, stronger effect = higher value
Method: Growth inhibition of yeast strains with defined genetic alterations is measured as a screen for potential anti-cancer activity. Selected strains with alterations in DNA damage repair or cell cycle control were exposed to compounds and growth inhibition was measured relative to vehicle treated controls. The strain used in this assay is mlh1

Row | Compound | growth inhibition (at 1.2 µM) [%] | growth inhibition (at 3.7 µM) [%] | growth inhibition (at 11.0 µM) | growth inhibition (at 33.0 µM) | growth inhibition (at 100.0 µM)
1 | Oc1ccc(NCn2c(=S)sc3ccccc32)cc1 | -44 | -23 | -9% | 63% | 97% (active)
2 | Cc1ccc2ccc3cccc4ccc1c2c34 | -2 | -2 | -5% | 3% | 30%
3 | Cc1cc(O)cc(O)c1N=Nc1ccc([N+](=O)[O-])cc1 | -10 | -2 | -3% | 23% | 33%
4 | S=C(Nc1ccc(Cl)c(Cl)c1)SCc1ccc2c(c1)OCO2 | -6 | 66 | 99% (active) | 99% (active) | 95% (active)
5 | CC1=C(SCCO)C(=O)c2ccccc2C1=O | 0 | -2 | 7% | 8% | 5%
6 | Clc1ccc(SC(/C=C/NNC2=NC(c3ccccc3)C(c3ccccc3)=NN2)c2ccccc2)cc1 (stereo not given) | -3 | 5 | -4% | 31% | 84% (active)
7 | COc1ccc2nc3cccc([N+](=O)[O-])c3c(NCCN(CCO)CCO)c2c1 | 5 | 25 | 61% | 84% (active) | 86% (active)
8 | O=[N+]([O-])c1cc2no[n+]([O-])c2cc1N1CCCCC1 | 24 | 68 | 98% (active) | 99% (active) | 100% (active)
